Data from PubChem BioAssay AID651821 (The Scripps Research Institute Molecular Screening Center, 2012).
Among all 370,000 compounds or so, about 4,700 (1.3%) were called active.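 The calls were made as follows: active = inhibition above the plate cutoff, the mean of all test compounds on that plate plus 3 SD (cut at about 35% in these data); inactive = the rest.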 For the sample, actives were picked, then their nearest neighbours and some compounds at random.

assay: binders of r(CAG) RNA repeats, primary screen, biochemical, fluorescence (AID 651821); conditions: r(CAG) RNA repeat, TO-PRO-1 dye displacement fluorescence; at 3 µM; active compounds read high;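 also: 0% = DMSO alone and 100% = 100 µM mitoxantrone as full dye displacement; higher means more dye released from RNA so lower well fluorescence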

| SMILES | inhibition |
| --- | --- |
| COCc1nnc(NC(=O)CS(=O)(=O)Cc2ccccc2)s1 | 4.38% (inactive) |
| C/C(CC(=O)N1CCN(C=O)CC1)=N\NC(=O)c1ccc(Br)cc1 | 0.43% (inactive) |
| O=C(NC1CCCCN(Cc2ccc(Cl)cc2)C1=O)c1ccc(Br)cc1 (configuration not stated) | 2.36% (inactive) |
| CC(C)CSc1nnc(-c2cccnc2)n1Cc1ccccc1 | -1.04% (inactive) |
| CCOC(=O)c1oc2c(CN3CCN(C)CC3)c(O)ccc2c(=O)c1-c1ccc(Br)cc1 | -3.79% (inactive) |
| COc1ccc(Cl)cc1-n1c(=S)sc2c(=O)n(-c3ccc(F)cc3)c(SCC(=O)O)nc21 | 40.9% (active) |
| COC(=O)[C@]12C[C@H](CC(=O)NCc3cccs3)C(=O)N(CCc3ccc(OC)c(OC)c3)C1=C[C@H](C(C)C)O[C@@H]2C1CC1 | 3.01% (inactive) |
| COC(=O)C1=C(C)NC(=S)NC1c1ccc(OC)cc1 (configuration not stated) | 1.6% (inactive) |
| Cc1cc(=O)[nH]c(SCC(=O)Nc2ccc(Cl)cc2C)n1 | 4.47% (inactive) |
| Fc1ccc2cnc(-c3ccccc3)cc2c1 | 2% (inactive) |
| COc1ccc(C2CC=C(C(=O)O)C(c3ccccc3F)N2S(=O)(=O)c2ccc(C)cc2)cc1OC (configuration not stated) | 24.2% (inactive) |
| Cc1ccc(-n2c(SCC(=O)Nc3ccc(S(=O)(=O)Nc4nccs4)cc3)nnc2-c2cccnc2)cc1 | 60.1% (active) |
| CSc1nsc(NC(=O)Nc2ccccc2)n1 | 38.9% (active) |
| CCSc1nsc(NC(=O)Nc2cccc(C(C)=O)c2)n1 | 62.7% (active) |
| Cc1ccc(-c2nc3c(C)cc(Br)cn3c2Cc2ccccc2)cc1 | 10.3% (inactive) |
| COc1ccc(N2CCN(CCNS(=O)(=O)c3ccc(C(C)(C)C)cc3)CC2)cc1 | -0.11% (inactive) |
| COC(=O)c1c(NC(=O)CSc2nncs2)sc2c1CCCCC2 | 0.27% (inactive) |
| COC(=O)C[C@H]1CC[C@H]2[C@H](COc3ccc(NC(=O)C4CC4)cc3C(=O)N2C)O1 | -1.01% (inactive) |
| Cc1ccc(NC(=O)Nc2cc(C)nn2-c2ccccc2)cc1 | 0.22% (inactive) |
| CCn1c(SCC(C)=O)nc2sc3c(c2c1=O)CCCC3 | 4.43% (inactive) |
| O=C(O)C(=Cc1ccccc1[N+](=O)[O-])c1ccccc1 | -2.74% (inactive) |

| SMILES | inhibition |
| --- | --- |
| Cc1ccc(CSc2nsc(C)c2C#N)cc1 | -2.07% (inactive) |
| CCCCCCC(=O)Nc1nc(C)c(-c2csc(Nc3cccc(OC)c3)n2)s1 | 28.5% (inactive) |
| COc1ccnc(NC(=S)N2CCN(c3ncc(C(F)(F)F)cc3Cl)CC2)c1 | 2.94% (inactive) |
| O=C(NCc1cccs1)C1CCN(S(=O)(=O)c2ccccc2[N+](=O)[O-])CC1 | 7.31% (inactive) |
| O=C(O)c1ccccc1/C=N/Nc1ccc(S(=O)(=O)Nc2ccc(Cl)cc2)cc1[N+](=O)[O-] | 67% (active) |
| C=CCN1C(=O)[C@@H](CC(=O)N2CCN(C(=O)OCC)CC2)[C@]2(C(=O)OCC)CCCCC/C=C/12 | 1.94% (inactive) |
| O=C(NCCOc1ccccc1F)Nc1ccc(Br)cc1 | 5.19% (inactive) |
| CC(C)CNc1cccc2c1S(=O)(=O)N[C@H](CC(C)C)CO2 | -1.29% (inactive) |
| NS(=O)(=O)c1ccc(NC(=S)NNC(=O)c2cccs2)cc1 | -2.42% (inactive) |
| COCc1cc(C(C)=O)ccc1OC | 3.9% (inactive) |
| O=C(N/N=C/c1c(Cl)[nH]c2ccccc12)c1sc2ccccc2c1Cl | 35.6% (active) |
| CCc1ccc(C(=O)CSc2nnc(C)c(=O)[nH]2)cc1 | 1.9% (inactive) |
| C=CCCC(=O)Nc1nc(C)c(-c2csc(Nc3ccc(Cl)cc3)n2)s1 | 31.7% (inactive) |
| O=C(c1cc(-c2ccc(Cl)s2)nc2ccccc12)N1CCOCC1 | 3.5% (inactive) |
| CC(C)C[C@H](NC(=O)CC1CCCC1)C(=O)N1CCC[C@H]1C(=O)NCc1ccccc1 | -2.39% (inactive) |
| Brc1ccc(COCCc2cn(Cc3ccccc3)c3ccccc23)cc1 | 3.73% (inactive) |
| CCC(C)[C@@H](C(=O)OC)N(CCc1cn(Cc2ccccc2)nn1)S(=O)(=O)c1ccccc1Br (some centres not stated) | 2.88% (inactive) |
| O=S1(=O)c2ccc(Br)cc2OC[C@@H](Cc2ccccc2)N1Cc1cn(Cc2ccco2)nn1 | 4.58% (inactive) |
| O=C(C1=C(O)C(=O)N(c2ncccn2)C1c1cccs1)c1ccco1 (configuration not stated) | -0.3% (inactive) |
| COc1ccc(/C=C(/NC(=O)c2ccccc2)C(=O)Nc2cccc(C(=O)O)c2)cc1 | 6.11% (inactive) |
| CCOc1ccc(C(=O)Nc2ccc(S(=O)(=O)Nc3cc(C)on3)cc2)cc1 | 39.1% (active) |

| SMILES | inhibition |
| --- | --- |
| CCOc1ccc(/C=C/C(=O)N(CC)CC(=O)NCc2cccs2)cc1OC | -8.5% (inactive) |
| COc1ccc2c(C)c(CCC(=O)NC3CC3)c(=O)oc2c1C | -3.01% (inactive) |
| CSCCC1NC2(C(=O)Nc3ccc(Cl)cc32)[C@@H]2C(=O)N(C3CCCC3)C(=O)[C@H]12 (some centres not stated) | -2.44% (inactive) |
| COc1ccc(CNC(=O)CCC(=O)Nc2nnc(C(C)C)s2)cc1 | -3.44% (inactive) |
| CCOc1ccc2sc(NS(=O)(=O)c3ccc(N)cc3)nc2c1 | 9.5% (inactive) |
| Cc1ccc(Nc2nc(CSc3nnnn3-c3ccccc3)cc(=O)[nH]2)cc1 | 46.6% (active) |
| CC1(C(=O)NS(=O)(=O)c2ccc(C#N)cc2)CCN1C(=O)c1ccc(C2CCCCC2)cc1 (configuration not stated) | 46.9% (active) |
| CCc1nnc(NS(=O)(=O)c2ccc(NC(=S)NC(=O)c3cccs3)cc2)s1 | 59% (active) |
| O=C(NCc1ccccc1)[C@H]1CCCN1C(=O)[C@H]1CCCN1C(=O)N1CCOCC1 | -0.04% (inactive) |
| Cc1cc(NS(=O)(=O)c2ccc(NC(=O)CSc3nnc(-c4ccc(C(C)(C)C)cc4)n3Cc3ccco3)cc2)nc(C)n1 | 37% (active) |
| O=c1oc2ccccc2c(NC2CCCCC2)c1NS(=O)(=O)c1ccc(Cl)cc1 | 5.21% (inactive) |
| Cc1cc(=O)oc2c3c(cc(OCC(=O)N[C@H](C(=O)O)c4ccccc4)c12)OC(C)(C)CC3 | 33.1% (inactive) |
| CC1CCCCN1S(=O)(=O)c1ccc(S(=O)(=O)N(CC(=O)Nc2ccccc2)Cc2cccs2)cc1 (configuration not stated) | 2.51% (inactive) |
| Cc1cc2c(nc1C)CCCN2C | -0.74% (inactive) |
| COc1ccc(CNS(=O)(=O)c2cc(Br)ccc2Br)cc1 | 2.67% (inactive) |
| COc1ccc(CN2C(=O)C(C)S/C2=N/N=C/c2ccco2)cc1 (configuration not stated) | 0.84% (inactive) |
| CN(C)c1ccc(NC(=O)NC2CCCCN(Cc3ccc(Cl)cc3)C2=O)cc1 (configuration not stated) | 5.29% (inactive) |
| Cc1ccc(OCCC(=O)Nc2ccc(S(=O)(=O)Nc3nccs3)cc2)cc1 | 36.9% (active) |
| COC(=O)[C@H](CC(C)C)NS(=O)(=O)c1c(F)cccc1F | 0.25% (inactive) |
| C=CCN=C1NC(c2cccc(C(F)(F)F)c2)C(C(=O)OC)=C(C)N1C (configuration not stated) | 6.1% (inactive) |
| Cc1ccc(-c2csc(NCCc3nc4cc(Cl)c(Cl)cc4n3CCOCCO)n2)cc1 | 17.1% (inactive) |

| SMILES | inhibition |
| --- | --- |
| CCOC(=O)C(=O)N(Cc1ccccc1)c1ccccc1C(=O)Nc1cc(OC)ccc1OC | -0.13% (inactive) |
| O=C(c1cccnc1)N(c1cc2sc(=O)oc2c2ccccc12)S(=O)(=O)c1ccccc1 | 80.7% (active) |
| O=C(COC(=O)c1ccc(O)cc1O)NNC(=O)c1cccs1 | 1.41% (inactive) |
| COc1cccc(-c2cc(CNC(=O)[C@@H](Cc3ccccc3)NC(=O)[C@H]3O[C@@H](n4cnc(C(N)=O)n4)[C@H](O)[C@@H]3O)no2)c1 | 6.53% (inactive) |
| CCC(C(=O)Nc1ncccn1)(C(F)(F)F)C(F)(F)F | -0.05% (inactive) |
| CN(C)CCCCCN(C)Cc1cc2ccccc2o1 | -1.3% (inactive) |
| C[C@H](C(=O)N(C)c1ccccc1)[C@@H](O)c1ccc(Cl)cc1 | -1.76% (inactive) |
| COCC(C)NC(=O)COc1nncc2ccccc12 (configuration not stated) | -0.71% (inactive) |
| COc1cccc(Cn2cc(COC(=O)Nc3ccc(F)cc3)nn2)c1 | 0.76% (inactive) |
| COc1ccccc1OCCn1c(SCC(N)=O)nc2ccccc21 | 1.66% (inactive) |
| COc1ccc(-c2ccc3c(n2)CCCN3S(=O)(=O)c2ccc(C)cc2)cc1 | 4.71% (inactive) |
| CN[C@H]1C[C@H]2c3cc(N4CCOCC4)ccc3CCN2C[C@H]1[C@H](C)O | 0.53% (inactive) |
| CN1C(=O)C(Br)(Br)CC1c1cccnc1 (configuration not stated) | 1.36% (inactive) |
| CNC(=O)COc1ccc(S(=O)(=O)Nc2ccccc2)cc1 | 0.86% (inactive) |
| NS(=O)(=O)c1ccc(N=Nc2c(O)[nH]c3ccc(Br)cc23)cc1 | 51.6% (active) |
| CCOC(=O)c1c(C)nn(-c2ncccc2NC(=O)CCC(=O)O)c1C | 3.15% (inactive) |
| Cc1cc(C)cc(OCC(=O)Nc2cc(NC(=O)COc3cc(C)cc(C)c3)cc(C(=O)O)c2)c1 | 61.8% (active) |
| Cc1ccc(S(=O)(=O)N2CCCC2CO)cc1 (configuration not stated) | -2.42% (inactive) |
| CC(=O)c1ccc(Nc2nc(C(N)c3ccccc3Cl)cs2)cc1 (configuration not stated) | 2.58% (inactive) |
